18 compounds from PubChem BioAssay AID591 (National Center for Advancing Translational Sciences (NCATS), 2007) can be followed below.

Screen size: about 59,000 compounds; about 60 (0.1%) were called active. No rule for the calls is given here. The sample as a whole holds a higher share of actives than the screen did.

This assay is described as follows: qHTS Assay for Spectroscopic Profiling in A488 Spectral Region. The following applies: compound autofluorescence; max dye equivalency: Compound Type: qHTS ECL - SigmaAldrich, stronger effect = higher value unless noted; outcome: dye equivalency, Compound Type: qHTS ECL - MLSMR unless noted. From the text:
NIH Molecular Libraries Screening Centers Network [MLSCN]
NIH Chemical Genomics Center [NCGC]
Occasionally, the artifactual effect may originate from the compounds own spectral or other biophysical properties which generally tend to track its assay concentration. Pre-screening/profiling the library with respect to the compounds spectral properties should help one exclude false positives early on. While the most informative fluorescent profiling data set is obtained by performing a full excitation and emission scan of each well by using a monochromator-based plate reader, such an approach is practical only on a very limited scale as scanning each well requires long time. An alternative approach, applied here, is to perform plate reader scans using selected excitation and emission wavelength pairs to generate a multidimensional relational database that correlates compound concentration and the respective relative fluorescence intensity at a given wavelength set. A standard curve of Alexa 488 (A488) present on each plate as six-point concentration series, was used to compute a normalized fluorescence response, termed dye-equivalent concentration, for each compound at each concentration.
NCGC Assay Protocol Summary:
100 mM Tris buffer, pH 8.0
The wells in columns 1 through 4 of a Kalypsys polypropylene 1536-well compound plate were filled with standard solutions of fluorophore corresponding to the spectral region of interest. Solutions of A488 were placed in the following wells: Y1, Z1: 3 mM, Y2, Z2: 300 uM, Y3, Z3: 30 uM, Y4, Z4: zero (DMSO), AA1, AB1: 3 uM, AA2, AB2: 900 nM, AA3, AB3: 300 nM, AA4, AB4: zero (DMSO).
Six uL of buffer were dispensed to 1536-well Greiner black plates. Compounds and dye standards (23 nL) were transferred via Kalypsys PinTool. The plates were incubated for 15 min at room temperature, and then read on ViewLux (Perkin-Elmer) High-throughput CCD imager using 480 nm and 540 nm excitation and emission filter set.
Keywords: NIH Roadmap, MLSCN, MLI, MLSMR, qHTS, NCGC, A488, A-488, Fluorescent Profiling.
(Quantitative high-throughput screening tests each substance at several concentrations.)
Turning to `O=C(O)[C@@H]1[C@@H](C(=O)O)[C@]23C[C@@]2(C(=O)O)[C@]2(C(=O)O)CCC3=C3CCCC312`, the outcome was “inactive [dye equivalency, Compound Type: qHTS ECL - NCI]”. The value for `CC1(c2ccccc2Cl)NC(=O)N(CC(=O)NC(=O)NCc2ccco2)C1=O` (stereo not drawn) was “inactive”; that for `NC(=O)CSC1=Nc2ccccc2C2=NC(CCC(=O)NCc3ccc(F)cc3)C(=O)N12` (stereo not drawn) was “inactive [dye equivalency, Compound Type: qHTS ECL - DPISMR]”. Then `COc1ccc(-c2nc3cnc(Oc4ccccc4)nc3n(Cc3cccs3)c2=O)cc1`, with “inactive [dye equivalency, Compound Type: qHTS ECL - Pharmacopeia]”; and `O=C(CN1CCN(c2ncc(C(F)(F)F)cc2Cl)CC1)Nc1ccc2c(c1)OCO2`, with “inactive”. The value for `COCCn1c(=O)c(-c2cc(F)cc(F)c2)nc2cncnc21` was “inactive [dye equivalency, Compound Type: qHTS ECL - Pharmacopeia]”. `Cn1c(=O)[nH]c(=O)c2c1nc(NCCCn1ccnc1)n2Cc1cccc(Br)c1`: the outcome was “inactive [dye equivalency, Compound Type: qHTS ECL - DPISMR]”. With `COc1ccc(OCC(=O)OCC(=O)Nc2ccc(S(=O)(=O)N3CCCCC3)cc2)cc1`, the outcome was inactive.

For the compound `CCC(C)n1[nH]c(=O)cc1N` (stereo not drawn), the outcome was inactive. For `CC(=NC1CCN(Cc2ccccc2)CC1)c1c(O)[nH]c(=O)[nH]c1=O`, the outcome was “inactive [dye equivalency, Compound Type: qHTS ECL - DPISMR]”. The value for `c1ccc(-c2cn3cccnc3n2)cc1` was “inactive”; that for `CS(=O)(=O)N(CC(=O)NCc1ccco1)c1ccc2c(c1)OCO2` was “inactive [dye equivalency, Compound Type: qHTS ECL - DPISMR]”; that for `CCCc1nc2ccccc2c(C(=O)OCc2nnc(-c3cc(OC)c(OC)c(OC)c3)o2)c1CC` was “inactive”. The value for `Cc1ccc(S(=O)(=O)Nc2ccccc2CNc2c(C)n(C)n(-c3ccccc3)c2=O)cc1` was “inactive”. The value for `CC1CN(C2CCN(C(=O)COc3ccccc3)CC2)CC(C)O1` (stereo not drawn) was “inactive”; that for `C=CCOc1ccc(C2/C(=C(\O)c3c(C)[nH]c(C(=O)OC)c3C)C(=O)C(=O)N2CCN(C)C)cc1` (stereo not drawn) was “inactive [dye equivalency, Compound Type: qHTS ECL - DPISMR]”.

As for `CCCCOc1ccc(NC(=O)CSCC(=O)OCC)cc1`, the outcome was inactive. The value for `CC[C@@H]1Cc2cc(O)ccc2C2=C1c1ccc(O)cc1C[C@H]2CC` was “inactive [dye equivalency, Compound Type: qHTS ECL - SigmaAldrich]”.
